Screening data (PubChem)
Shiga inhibitor: blocks Shiga toxin action in Vero cells | Vero cells, Shiga toxin protein synthesis inhibition reporter | inhibition, % at 38.7 µM | 290,000 tested, 9.2% active; in the data active = inhibition mostly above about 28%, no sharp cut-off; inactive = mostly below about 43%; note: 0% is about no effect
AMA1 RON2 block: inhibitors of Plasmodium falciparum AMA1-RON2 interaction | AlphaScreen AMA1-biotinylated RON2 peptide binding | 360,000 tested, 0.2% active | AID 720542 | Potency, µM (titrated, usually from 58.2 µM), without a hit: at the top dose activity change, negative = inhibition, most hits filed as inhibitors;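 note: potency is the fitted concentration of half-maximal effect; 0% = vehicle wells and -100% = peptide control; nearly all actives have a fitted effect of over 45% in size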
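AMA1 (3D7) with his tag at 25 nM final met compounds first, then biotinylated RON2 peptide at 25 nM; detection used donor plus acceptor beads, 10 µg/mL apiece, read by AlphaScreen after 30 min at room temperature.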
HCV inh: inhibitors of hepatitis C virus infection | Huh7.5.1 HCVcc-Cre infection, luciferase reporter, 44 h | Potency, µM (doses to about 41.8 µM), for inactives: at the highest dose activity change, negative = inhibition, actives largely listed as inhibitors | 340,000 tested, 3.4% active; note: potency is the fitted concentration of half-maximal effect; % is set by controls: 0 for no effect and ±100 for the full control effect
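After 44 h co-culture of compound, cells and HCVcc-Cre (~0.5 moi), substrate is added for 15 min at room temperature and luciferase measured over 15 sec. Cells were seeded at 1,000/well and pre-cultured 4 h.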
Pf growth 48h: P. falciparum growth inhibition at 48 hours (one generation); P. falciparum luciferase growth in erythrocytes, 48 h; 310,000 tested, 5.9% active; Potency, µM (series often up to 28.7 µM), without a hit: top-dose activity change, negative = inhibition, usual class: inhibitors; note: potency is the fitted concentration of half-maximal effect; % is set by controls: 0 for no effect and ±100 for the full control effect
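Firefly luciferase activity from engineered P. falciparum reports growth; inhibitors lower the luminescent signal. Cultures contained 2% hematocrit erythrocytes at 0.1% final parasitemia.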
Pf growth 96h: inhibits malaria parasite growth, 96 h; P. falciparum luciferase reporter growth, 96 h; Potency, µM (series often up to 28.7 µM), inactives show top-dose activity change, negative = inhibition, usual class: inhibitors; 320,000 tested, 6.9% active; note: potency is the fitted concentration of half-maximal effect; % is set by controls: 0 for no effect and ±100 for the full control effect
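Delayed-death screen, second-generation endpoint: infected erythrocytes, 2% hematocrit, 0.05% parasitemia final; 96 hours at 37 C, 5% CO2; luciferase detection reagent; luminescence decrease equals reduced growth.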
Cycloheximide cs: affects cycloheximide protein synthesis inhibition readout, counter-screen; 300,000 tested, 12% active; max response, %; cell reporter, cycloheximide protein synthesis inhibition counterscreen; in the data active = max response mostly above about 13%, no sharp cut-off; inactive = mostly below about 14%; note: read at 38.3 µM for the half of the compounds with a filed dose; 0% is about no effect
* hit, by the source's call; i = inactive; ? = inconclusive; · = no result shown; [ ] = dose if it differs, or a comment. Most compounds without a hit are left out; they make up all but 21% or so of the library. Unless noted, calls come from the whole dose curve; as a rule, active = well fitted curve in the direction sought with a large enough effect; inconclusive = small, poorly fitted or top-dose-only effect, or another doubt; inactive = no such curve, though single readings can be large; an effect the other way counts as inactive or inconclusive.

SMILES	Shiga inhibitor	AMA1 RON2 block	HCV inh	Pf growth 48h	Pf growth 96h	Cycloheximide cs
COc1ccc(-c2csc(N(CCCN3CCOCC3)C(=O)CCl)n2)cc1	-3.3	-6.8%	-6.3%	0.9%	68.3%	-2.7
CCOc1ccc(CCN2C(=O)C(=O)N([C@@H](CC(C)C)CN3CCC[C@H]3CN3C(=O)C(=O)NC[C@@H]3Cc3ccccc3)C[C@@H]2Cc2ccccc2)cc1	·	-24.3%	·	·	·	·
N/C(=N\OC(=O)c1cccs1)c1cccc([N+](=O)[O-])c1	84.6*	10.7%	8.6%	218.5%	129.6%	36.0*
COc1cccc(NC(=S)NC(=O)c2cncc(Br)c2)c1	·	64.9%	-20.6%	·	·	·
O=C(Nc1ccccc1)/C(=C/c1cccnc1)NC(=O)c1ccccc1	-15.2	4.6%	-9.4%	20.2%	0.0%	-3.6
N#Cc1nc(-c2ccc(OCc3ccc(Cl)cc3)cc2)oc1NCc1cccnc1	74.7*	12.8%	8.1%	-6.1%	?	34.9*
COCc1c(C(=O)OCc2nc3ccsc3c(=O)[nH]2)oc2ccccc12	·	13.2%	3.0%	0.0%	-6.1%	·
CCOC(=O)C1=CCN(S(=O)(=O)c2ccccc2Cl)C1c1cccc(Br)c1 (stereo unspecified)	·	-1.5%	·	·	·	·
COc1ccc(CN(CCC(c2ccc(F)cc2)C2CCOC(C)(C)C2)C(=O)c2ccco2)cc1 (stereo unspecified)	1.2	-23.8%	?	9.28µM*	?	0.5
C=CCC(NCc1ccco1)c1ccc(OC)cc1OC (stereo unspecified)	4.6	·	-3.0%	-12.1%	10.4µM*	-7.3
COc1ccc(S(=O)(=O)N(Cc2ccco2)Cc2cc3ccccc3[nH]c2=O)cc1	-1.9	-4.8%	14.1µM*	2.2%	?	-5.4
CCC1CN(C(=O)N2CCC(C(=O)NCc3ccco3)CC2)c2cc(C)ccc2O1 (stereo unspecified)	-4.4	-9.8%	?	-23.7%	13.1µM*	-8.2
COc1ccc([C@@H]2C[C@H]3[C@@H](CN2S(=O)(=O)c2ccccc2)C(=O)C[C@@H](c2cccc4ccccc24)N3S(=O)(=O)c2ccc(C)cc2)cc1	·	-9.1%	·	·	·	·
CC(=O)c1sc(NC(=O)C(C)Oc2ccc3c(C)cc(=O)oc3c2)nc1C (stereo unspecified)	-3.9	7.4%	-27.0%	-7.7%	6.8%	1.8
c1ccc(CN2CCC(Nc3nc(-c4cccs4)nc4ccccc34)CC2)cc1	2.0	-22.6%	?	5.22µM*	5.22µM*	-4.1
CCOc1ccc(OCc2ccc(C(=O)Nc3cccnc3)o2)cc1	157.8*	-8.5%	-15.3%	11.7µM*	9.28µM*	30.7*
COc1ccc(/C=C2\SC(=S)N(CC(=O)NC3C=CS(=O)(=O)C3)C2=O)cc1 (stereo unspecified)	-14.3	5.8%	-0.5%	13.9%	0.1%	10.1
CC(=O)c1c(O)cccc1O	-15.2	·	·	·	·	-12.1
CCOc1ccc(C(=O)OCC(=O)Nc2ccc(SC(F)F)cc2)cc1OCC	-8.9	-10.5%	5.4%	11.7%	-14.4%	-5.6
COCCNC(=O)c1onc(CSc2nc3ccccc3[nH]2)c1C(=O)NCCOC	-2.9	-7.1%	-2.4%	17.8%	?	-2.5
CC(=O)N/C(=C\c1ccccc1)C(=O)OC(C)C(=O)NCc1ccccc1 (stereo unspecified)	·	-1.1%	5.1%	-0.9%	1.1%	·
Cn1c(SCC(=O)c2ccc3c(c2)OCO3)nnc1-c1ccccn1	19.4	-22.5%	-14.0%	8.7%	·	24.5
Cc1cc(/C=N/n2cnnc2)c(C)n1-c1ccc(OCc2ccc(Cl)cc2Cl)cc1	-19.6	-24.2%	5.62µM*	·	?	-11.2
CCC1CCCCN1C(=O)C(=O)c1cn(CC(=O)N(CC)CC)c2ccccc12 (stereo unspecified)	-9.0	9.0%	5.0%	-16.6%	10.4µM*	9.2
CCC(C(=O)OC)n1cnc2c(nnn2-c2ccc(F)cc2)c1=O (stereo unspecified)	17.3	14.6%	9.3%	-7.2%	55.0%	9.1*
Cc1ccc(C(=O)NC(=S)Nc2cccc3nsnc23)cc1	-22.3	5.8%	7.1%	?	-16.6%	-2.2
CNc1nc(N)c([N+](=O)[O-])c(Nc2cccc(F)c2)n1	18.4	11.5%	22.4µM*	?	?	8.4
CCCCn1c(N)c(N(Cc2ccccc2)C(=O)COc2ccccc2F)c(=O)[nH]c1=O	·	9.5%	7.1%	-2.1%	-1.1%	·
